An excerpt weighted towards active compounds, which were near 1.8% of everything screened.
Mtb hypoxia inh: PubChem AID 1159583; M. tuberculosis hypoxia-regulated fluorescent reporter, fluorescence; fluorescence inhibition, % (concentration not given with the values); actives 0.1% (n = 300,000); in the data active = fluorescence inhibition mostly above about 23%, no sharp cut-off; inactive = mostly below about 17%
RN4220 kill: growth inhibition of S. aureus RN4220, primary screen, OD600 | actives 0.33% (n = 330,000) | 16 h | inhibition, % (concentration not given with the values); in the data active = inhibition above about 85%;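 also: plate controls were untreated cells for no effect and reference antibiotic for full effect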
PfHsp40 yeast: rescue of yeast from PfHsp40 toxicity, primary screen, S. cerevisiae, ATP luminescence | S. cerevisiae expressing PfHsp40, growth rescue | growth rescue, % at 12.5 µM | AID 504582, 2011 | actives 0.68% (n = 340,000); in the data active = growth rescue above about 28%, passing the limit was not always enough; inconclusive = no clear call, values can overlap the other calls;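 also: yeast W303a lacking pdr1 and pdr3 grown in galactose medium; growth measured after three days at 30 °C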
SSB-PriA inh: inhibitors of Klebsiella pneumoniae PriA binding to SSB C-terminal tail, primary screen, biochemical, AlphaScreen | PriA–SSB C-terminal tail interaction (Klebsiella pneumoniae) | AlphaScreen SSBct-PriA binding, biotinylated peptide | inhibition, % at 33 µM | actives 0.6% (n = 430,000) | AID 1272365, 2023; in the data active = inhibition mostly above about 37%, no sharp cut-off; inactive = mostly below about 20%;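 also: plate controls were negative control peptide for no effect and reference peptide for full effect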
DUSP3 inh: VHR1 phosphatase inhibitors, primary screen, biochemical, absorbance, uHTS; recombinant VHR phosphatase, pNPP absorbance; AID 1654, 2009; actives 0.52% (n = 290,000); inhibition, % at 13.3 µM; in the data active = inhibition above about 50%
Target sequence (P51452 whole entry, looked up): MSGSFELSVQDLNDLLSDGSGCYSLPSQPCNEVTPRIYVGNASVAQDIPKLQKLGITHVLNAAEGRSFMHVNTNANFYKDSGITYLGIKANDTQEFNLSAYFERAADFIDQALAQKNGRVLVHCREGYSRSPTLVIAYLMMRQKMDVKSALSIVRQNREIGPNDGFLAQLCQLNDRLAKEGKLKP
ugtP null kill: growth inhibition of ugtP-null S. aureus, primary screen, RN4220 ugtP deletion, OD600 | 16 h | actives 0.54% (n = 330,000) | growth inhibition, % (no concentration beside the values); in the data active = growth inhibition above about 68%;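 also: plate controls were untreated wells for no effect and antibiotic for full effect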
The depositor's hits bear a star; ! = not active in a repeat.

How did C#CCOCCOCCOCCNc1nc(N2CCN(C(=O)Cn3cc(CCCN=C(N)N)nn3)CC2)nc(N2CCN(C(=O)C(C(C)O)n3cc(CCCCN)nn3)CC2)n1 (configuration not stated) do in these assays?
Mtb hypoxia inh: 16; RN4220 kill: 27; ugtP null kill: -12

How did COc1cc(NCCCC(C)N)c2ncccc2c1 (configuration not stated) do in these assays?
Mtb hypoxia inh: 20; RN4220 kill: -15; PfHsp40 yeast: 0; SSB-PriA inh: 49*; ugtP null kill: -4

How did CC(C)(C)c1cc(CCC(=O)NNC(=O)c2ccco2)cc(C(C)(C)C)c1O do in these assays?
Mtb hypoxia inh: -4; RN4220 kill: 2; PfHsp40 yeast: 0; SSB-PriA inh: 6; DUSP3 inh: -2; ugtP null kill: -1

Results for CCOC(=O)c1c(C)n(-c2ccccc2)c2c1cc(OC(=O)c1ccc(Cc3ccccc3)cc1)c1ccccc12 ?
SSB-PriA inh: 5

What do the screens show for `O=C(NNC(=O)C1CC1)c1cccn(Cc2ccc(Cl)c(Cl)c2)c1=O`?
SSB-PriA inh: -3

How did CNc1ccccc1C(C)(C)c1cn(-c2ccc([N+](=O)[O-])cc2)nn1 do in these assays?
Mtb hypoxia inh: 5; RN4220 kill: 6; PfHsp40 yeast: 0; SSB-PriA inh: 10; DUSP3 inh: 53*; ugtP null kill: 12

How did Cc1ccc(C2c3c(C)nn(-c4ccc([N+](=O)[O-])cc4)c3N=C3C(=O)Nc4ccccc4N32)cc1 (configuration not stated) do in these assays?
Mtb hypoxia inh: 40*; RN4220 kill: 2; DUSP3 inh: 14; ugtP null kill: 3

How did COc1ccccc1N1CCN(C(c2cccs2)C(C)NS(=O)(=O)c2ccc(Cl)cc2)CC1 (configuration not stated) do in these assays?
SSB-PriA inh: 0

How did CCCn1c(SCC(=O)NC2CCCCC2)nnc1-c1ccco1 do in these assays?
Mtb hypoxia inh: 5; RN4220 kill: 3; PfHsp40 yeast: -1; SSB-PriA inh: -3; DUSP3 inh: 58*; ugtP null kill: 17

What do the screens show for `O=C(NCCOc1cccc(C(F)(F)F)c1)c1ccc(S(=O)(=O)N2CCOCC2)cc1`?
SSB-PriA inh: -9

Results for O=C(NCC(=O)N1CCC(c2cc(C(=O)Nc3ccccc3F)n[nH]2)CC1)c1ccccc1 ?
SSB-PriA inh: -6

Results for O=C(NCc1ccccc1)Nc1c[nH]c2ccccc12 ?
SSB-PriA inh: -8

What do the screens show for `S=C(Nc1ccc(OCc2ccccc2)cc1)Nc1cccc(Cl)c1Cl`?
Mtb hypoxia inh: 10; RN4220 kill: -7; PfHsp40 yeast: 67*; SSB-PriA inh: -9; DUSP3 inh: 5; ugtP null kill: 10

What do the screens show for `Cc1[nH]n(-c2cccc(Cl)c2)c(=O)c1C=Nn1c(C)nc2ccccc2c1=O`?
Mtb hypoxia inh: -5; RN4220 kill: 18; SSB-PriA inh: 11; ugtP null kill: 10

What do the screens show for `CC(O)(CNC(=O)CSCc1ccccc1)Cc1ccco1` (configuration not stated)?
SSB-PriA inh: -1

Results for O=C(COC(=O)c1ccc([N+](=O)[O-])o1)NCc1ccc2c(c1)OCO2 ?
Mtb hypoxia inh: 11; RN4220 kill: 11; PfHsp40 yeast: 168*; SSB-PriA inh: -3; ugtP null kill: 6

Results for COc1ccc(-c2cc(C(F)(F)F)c3c(N)c(C(=O)NCCSC)sc3n2)cc1 ?
Mtb hypoxia inh: 0; RN4220 kill: 4; PfHsp40 yeast: 4; SSB-PriA inh: -13; DUSP3 inh: 54*; ugtP null kill: 8

Results for CCOc1ccc(N2CC(C(=O)Nc3ccc(S(=O)(=O)N4CCCC4)cc3)CC2=O)cc1 (configuration not stated) ?
Mtb hypoxia inh: -15; RN4220 kill: 2; PfHsp40 yeast: -1; SSB-PriA inh: -8; DUSP3 inh: 55*; ugtP null kill: 4

What do the screens show for `O=C1OCC2OC(O)C(O)C(O)C2OC(=O)c2cc(O)c(O)c(O)c2-c2c(O)c(O)c3oc(=O)c4c(c(O)c(O)c5oc(=O)c2c3c54)-c2c1cc(O)c(O)c2O` (configuration not stated)?
DUSP3 inh: 121*

What do the screens show for `O=C(Nc1ccccc1N1CCOCC1)c1cc2c(s1)CCCCC2`?
Mtb hypoxia inh: 4; RN4220 kill: 8; PfHsp40 yeast: 73*; SSB-PriA inh: 6; DUSP3 inh: 33; ugtP null kill: -4

What do the screens show for `CC1(N2CCCCC2)C(=O)c2ccccc2C1=O`?
Mtb hypoxia inh: 2; RN4220 kill: 3; PfHsp40 yeast: 1; SSB-PriA inh: 3; DUSP3 inh: 7; ugtP null kill: 2

Results for CCCCCCCn1c(=O)c(C(=O)OC)c(N)c2ccccc21 ?
Mtb hypoxia inh: 1; RN4220 kill: 2; PfHsp40 yeast: 245*; SSB-PriA inh: -1; DUSP3 inh: -22; ugtP null kill: -15

What do the screens show for `CC(C)[C@H](NC(N)=O)C(=O)NCCc1ccc(Cl)cc1`?
Mtb hypoxia inh: 7; RN4220 kill: 1; PfHsp40 yeast: -1; SSB-PriA inh: 39*; DUSP3 inh: 12; ugtP null kill: 7

How did CCOC(=O)c1[nH]c2ccccc2c1NC(=O)c1ccc2c(c1)OCO2 do in these assays?
Mtb hypoxia inh: 2; RN4220 kill: 12; PfHsp40 yeast: 0; SSB-PriA inh: 97*; DUSP3 inh: -8; ugtP null kill: 9

How did COc1ccc2cc(C(=O)C3CCCN(Cc4cnc(N5CCOCC5)s4)C3)ccc2c1 (configuration not stated) do in these assays?
Mtb hypoxia inh: 10; RN4220 kill: 0; PfHsp40 yeast: -2; SSB-PriA inh: 10; DUSP3 inh: 52*; ugtP null kill: 7

Results for CCOC(=O)C(NC(=O)c1cccnc1)(Nc1cccc(C)n1)C(F)(F)F (configuration not stated) ?
RN4220 kill: 25; PfHsp40 yeast: 0; SSB-PriA inh: -15; DUSP3 inh: 24; ugtP null kill: -13

What do the screens show for `CC(=O)O/C(=C1\CC2C3CC=C4CC(OC(C)=O)CCC4(C)C3CCC2(C)C1=O)C(F)(F)F` (configuration not stated)?
Mtb hypoxia inh: 16; RN4220 kill: 100*; PfHsp40 yeast: 9; SSB-PriA inh: 2; ugtP null kill: 100*

What do the screens show for `Nc1c(N2CCCC2)cc(Cl)c2nonc12`?
Mtb hypoxia inh: 1; RN4220 kill: 10; PfHsp40 yeast: 0; SSB-PriA inh: -6; DUSP3 inh: 56*; ugtP null kill: 2

How did CC(C)CCn1c(SCC(=O)c2ccccc2)nc2cc(C(=O)NCC3CCCO3)ccc2c1=O (configuration not stated) do in these assays?
SSB-PriA inh: 7

What do the screens show for `CN(C)c1cccc(C(=O)NCC2CCN(C(=O)c3ccoc3)CC2)c1`?
SSB-PriA inh: -12

What do the screens show for `CC(=O)NC(Cc1cc(C)ccc1C)C(=O)N1CCN(C(=O)c2ccc([N+](=O)[O-])cc2)CC1` (configuration not stated)?
Mtb hypoxia inh: 12; RN4220 kill: 6; PfHsp40 yeast: 2; SSB-PriA inh: 8; DUSP3 inh: 54*; ugtP null kill: 4

What do the screens show for `COc1ccc(C)cc1CN1C(=O)c2ccccc2C1=O`?
Mtb hypoxia inh: 12; RN4220 kill: 0; PfHsp40 yeast: 3; SSB-PriA inh: -14; DUSP3 inh: 53*; ugtP null kill: 5

Compound activity from PubChem BioAssay.
